# High-throughput results deposited in PubChem BioAssay by several laboratories.
# In the library only some 1.5% were active in any assay of this set; here they are far more common.
# miR-122 sensor: miR-122 Renilla sensor signal increase in Huh7, primary screen, miR-122 inhibitor project, cell-based, single point, plate reader; hit rate 0.3% among 340,000; activation (reporter increase), % at 12.5 µM; Huh7 miR-122 Renilla luciferase sensor, 48 h; neutral wells = 0, positive control = 100;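 active = mean replicate activation score at least 90 and every replicate individually at or above 90; inconclusive = only one of the two criteria met; inactive = neither criterion met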;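 also: higher luciferase means less miR-122 activity so hits act as miR-122 inhibitors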
# N-glyco inh: increase of ERlucT glycosylation luciferase signal, primary screen, N-linked glycosylation inhibitor project, D54 ERlucT cells, luminescence, set 2. D54 ERlucT glycosylation luciferase reporter, 24 h; percent of 100 nM tunicamycin response. reporter increase, % at 12.5 µM. hit rate 0.23% among 360,000. AID 588692, 2011;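 active = mean luciferase reporter signal, scaled so untreated is 0 and the glycosylation-blocking control 100, at or above a set limit in every replicate; inconclusive = mean reaches the limit but not every replicate does; inactive = mean below the limit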;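 also: luciferase carries N-glycosylation sites so blocking glycosylation raises the light; 0% = median of neutral control wells and 100% = median of 100 nM tunicamycin wells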
# RAD52 inh: RAD52 DNA annealing inhibitors, primary screen, biochemical, FRET, single point, set 2. recombinant RAD52 DNA annealing, FRET fluorescence. DNA repair protein RAD52 homolog (Homo sapiens), P43351. AID 651710, 2012. hit rate 0.46% among 360,000. inhibition, % at 18.7 µM;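 active = every replicate showing at least 50% inhibition; inconclusive = mean inhibition at least 50% but not in every replicate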
# Target sequence (P43351 whole entry, looked up): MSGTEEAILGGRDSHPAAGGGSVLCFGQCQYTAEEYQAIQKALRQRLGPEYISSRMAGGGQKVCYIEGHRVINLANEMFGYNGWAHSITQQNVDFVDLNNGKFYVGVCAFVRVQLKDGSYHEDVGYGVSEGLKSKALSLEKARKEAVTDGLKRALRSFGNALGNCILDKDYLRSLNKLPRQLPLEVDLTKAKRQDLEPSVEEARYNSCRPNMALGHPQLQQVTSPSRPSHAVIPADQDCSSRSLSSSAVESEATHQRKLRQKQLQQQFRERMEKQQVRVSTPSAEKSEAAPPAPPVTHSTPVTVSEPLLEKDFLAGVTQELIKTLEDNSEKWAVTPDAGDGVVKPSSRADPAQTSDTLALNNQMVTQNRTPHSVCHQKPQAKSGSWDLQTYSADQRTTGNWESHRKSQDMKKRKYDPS
# NRP1-CendR mod: modulators of CendR peptide binding to NRP-1, primary screen, biochemical, fluorescence polarization, uHTS | Neuropilin-1 (Homo sapiens), O14786 | FAM-RPARPAR peptide binding to NRP-1 | inhibition, % at 25 µM | hit rate 0.85% among 360,000 | AID 602438, 2012;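 active = inhibition or corrected inhibition above about 18%, plus a signal ratio from 0.5 to 1.5, limit read from the data, passing the limit was not always enough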
# RAD54 branch: inhibitors of human RAD54 branch migration, primary screen, biochemical, fluorescence, single point; DNA repair and recombination protein RAD54-like (Homo sapiens), Q92698; RAD54 Holliday junction branch migration, FAM/BHQ fluorescence; inhibition, % at 10.4 µM; hit rate 0.14% among 360,000; AID 602329, 2012;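 active = mean normalized replicate activity at least 40 and at least half of replicates scoring 40 or more; inconclusive = only one of the two criteria met; inactive = mean below 40 and under half of replicates reaching 40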;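 also: 0% = median of neutral control wells and 100% = median of positive control wells; inhibitors cause a drop in the FAM fluorescence signal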
# DNA FID counter: compounds displacing fluorescent DNA intercalator, primary screen, artefact control for HCV NS3 helicase inhibitor project, biochemical, FID fluorescence; inhibition, % at 7.9 µM; hit rate 0.17% among 290,000; DNA fluorescent intercalator displacement; in the data active = inhibition above about 37%;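 also: 0% = vehicle and 100% = reference compound; higher means more ethidium bromide displaced from hairpin DNA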
# An asterisk follows results filed as active; ? = inconclusive; . = no result shown; [ ] = remark or other dose.
SMILES,miR-122 sensor,N-glyco inh,RAD52 inh,NRP1-CendR mod,RAD54 branch,DNA FID counter
O=C(NC(Cc1c[nH]c2ccccc12)c1nnc2n1CCCCC2)c1ccccc1 (configuration not stated),0.6,-1.3,.,-5.1,-4.2,-19.4
O=C(Cc1cccnc1)N1CC2(C1)[C@@H](c1ccccc1)[C@@H](CO)N2C(=O)C1CCCC1,.,.,-7.9,.,.,.
Cc1ccc(OCC(=O)c2c(N)n(C)c(=O)n(C)c2=O)c([N+](=O)[O-])n1,.,1.1,-49.8,20.6*,3.1,.
COc1ccc(-c2[nH]ncc2CN(C)CCc2c(C)n[nH]c2C)c(F)c1,-13.9,-1.4,-3.6,26.0*,-2.2,3.8
CN(C)C(=O)C[C@H]1C[C@@H]2c3cc(NS(=O)(=O)c4ccc(F)cc4)ccc3O[C@@H]2[C@@H](CO)O1,-5.0[16.7 µM],.,.,.,-3.0,.
CN(C)C(=O)C[C@@H]1CC[C@@H]2[C@H](COC[C@H](O)CN2C(=O)c2ccncc2)O1,4.1[16.7 µM],.,69.8*,.,2.4,.
COc1cccc(CN(C(=O)Cc2c[nH]c3ccccc23)C(C(=O)NC2CCCCC2)c2cccs2)c1 (configuration not stated),240.2*,-6.2,.,-9.9,2.9,-18.3
O=C(N/N=C/c1ccc2c(c1)OCO2)c1cccc2ccccc12,.,21.6,10.9,29.9*,-2.0,-16.4
O=C(CN1CCOCC1)NCC[C@@H]1CC[C@H](NC(=O)Nc2ccc(C(F)(F)F)cc2)[C@@H](CO)O1,-1.5[16.7 µM],.,0.6,.,-4.4,.
O=C(CCn1cncn1)N1CCCC(N2CCN(c3ccc(F)cc3)CC2)C1 (configuration not stated),-3.9,3.5,-8.4,24.7*,16.8,-7.4
Cc1cccnc1NC(=O)CN1C(=O)NC(C)(c2ccc3ccccc3c2)C1=O (configuration not stated),.,14.5,-8.1,27.9*,.,.
Cc1noc(C)c1S(=O)(=O)Nc1ccc2c(c1)C(=O)N([C@@H](C)CO)C[C@@H](C)[C@H](CN(C)C(=O)NC(C)C)OCCCC[C@H](C)O2,-2.7[16.7 µM],.,-3.1,.,-7.3,.
CCC(=O)Nc1nc2nc(-c3ccccc3)cc(-c3ccccc3)n2n1,-11.2,8.1,.,20.7*,20.2,5.5
C/C(=N\NC(=O)c1cc([N+](=O)[O-])cc([N+](=O)[O-])c1)c1ccco1,-2.9,1.7,-16.5,25.0*,.,5.5
CN(C(=O)COC(=O)Cc1c(Cl)cccc1Cl)C1CCS(=O)(=O)C1 (configuration not stated),3.9,2.2,-13.4,26.5*,-0.3,.
CCN1C[C@@H]2[C@@H]3C(=O)N(Cc4ccccc4)C(=O)[C@@H]3[C@](CC)(C1=O)N2C(=O)c1ccc(C(C)(C)C)cc1,-5.4,-0.3,.,26.0*,-5.6,.
CC(=O)N1CC2(C1)[C@H](c1ccc(-c3ccc(F)cc3)cc1)[C@@H](CO)N2CC1CC1,.,.,-5.8,.,.,.
Cc1cc(SCC(=O)N2CCN(C(=O)c3ccco3)CC2)c(C)cc1Br,-3.8,-2.4,-8.4,21.8*,0.0,.
COc1ccc2c3c([nH]c2c1)[C@H](CO)N(Cc1cccc(F)c1)CC31CN(Cc2ccccn2)C1,.,.,-19.9,.,.,.
Cc1noc(C)c1NC(=O)N(C)C[C@@H]1Oc2ccc(NC(=O)Nc3ccc(F)cc3)cc2CC(=O)N([C@H](C)CO)C[C@H]1C,.,.,-2.1,.,.,.
CC(=O)c1cccc(Nc2cc(C)nc3ccccc23)c1,-3.4,0.5,8.5,-2.0,20.6,-0.1
CCCN1[C@H](C(=O)OC)[C@@H](CO)[C@@H]2Cn3c(ccc(-c4ccncc4)c3=O)[C@@H]21,.,.,-37.4,.,.,.
CCOc1cccc(C(=O)Nc2cccc(-c3nnc(-c4ccc(C)cc4)o3)c2)c1,0.9,98.5*,.,-3.5,9.6,0.1
CCCC(=O)Nc1ccc2c(c1)OC[C@@H](C)N(Cc1ccncc1)C[C@H](C)[C@@H](OC)CN(C)C2=O,17.4[16.7 µM],.,14.6,.,-6.3,.
C#CCOCCOCCOCCNc1nc(N2CCN(C(=O)[C@H](CCCN=C(N)N)n3cc(C(N)[C@@H](C)CC)nn3)CC2)nc(N2CCN(C(=O)[C@H](CCC(=O)O)n3cc([C@@H](N)CCCCN)nn3)CC2)n1 (some centres not stated),.,0.9,-93.9,12.1,-21.9,.
SMILES,miR-122 sensor,N-glyco inh,RAD52 inh,NRP1-CendR mod,RAD54 branch,DNA FID counter
CCNc1nc(N)nc(Oc2ccc(OCCOc3ccccc3)nn2)n1,151.2*,6.6,.,0.7,3.2,-12.2
Cc1ccc(S(=O)(=O)N[C@H]2CC[C@H](CCNC(=O)C3CC3)O[C@H]2CO)cc1,.,.,11.8,.,0.9,.
[O-]/C(=C(\C(=S)NCc1ccccc1)[n+]1ccccc1)c1ccc(Cl)s1,173.1*,0.1,-6.1,0.5,-4.6,0.7
CCc1[nH]nc2c1C(C(C)C)C(C#N)=C(N)O2 (configuration not stated),-1.7,-0.4,.,20.6*,1.4,.
CCCCc1ccc(S(=O)(=O)N2CCC3(CC2)OCCO3)cc1,.,-0.4,14.4,32.6*,2.7,-34.0
CC(C)CNC(=O)/C=C/C=C/CCCC/C=C/c1ccc2c(c1)OCO2,-1.4,-2.2,-7.6,25.2*,-5.2,.
COc1cc2c(C#N)c(N3CCc4ccccc4C3)nc(N)c2c(N)n1,2.2,25.9*,.,1.4,1.7,-8.9
O=c1c(-c2ccc(O)cc2)coc2c([C@@H]3O[C@H](CO)[C@@H](O)[C@H](O)[C@H]3O)c(O)ccc12,-7.9,-1.4,-7.7,24.2*,-3.2,.
CC(C)NC(=O)c1c(CSc2ccccc2)noc1C(=O)NCc1ccccc1,-1.7,-2.0,-17.3,32.1*,1.0,.
O=S(=O)(/N=C(/Nc1ccc(Cl)c(S(=O)(=O)N2CCOCC2)c1)c1ccc(F)cc1)c1ccccc1,120.8*,-0.5,-3.3,-6.2,8.4,-35.5
COc1ccc(NC(=O)Nc2ncccc2C)cc1,-4.3,-0.5,4.3,-9.8,-1.3,-6.9
Cc1cc(N2CCN(c3ccc([N+](=O)[O-])c4cccnc34)CC2)c2ccccc2n1,.,104.5*,.,-43.7,.,6.4
CO[C@@H]1CN(C)C(=O)c2cc(NS(=O)(=O)c3cn(C)cn3)ccc2OC[C@H](C)N(C)C[C@@H]1C,4.1[16.7 µM],.,.,.,-2.7,.
N/C(COc1ncn(-c2ccccc2)n1)=N\S(=O)(=O)c1ccc(Cl)cc1Cl,-15.6,0.3,-7.5,0.1,.,-23.0
C[C@@H]1CCCCO[C@@H](CN(C)Cc2ccc(C(=O)O)cc2)[C@H](C)CN([C@@H](C)CO)C(=O)c2cc(NC(=O)Nc3ccc4c(c3)OCO4)ccc2O1,4.8[16.7 µM],.,2.2,.,6.6,.
CCCNC(=O)C[C@@H]1CC[C@H]2[C@@H](COC[C@@H](O)CN2C(=O)Nc2c(C)noc2C)O1,0.0[16.7 µM],.,0.5,.,7.9,.
CC(C)CN(C(=O)COC(=O)C1c2ccccc2Oc2ccccc21)C1CCS(=O)(=O)C1 (configuration not stated),2.2,-0.2,.,23.8*,.,-10.1
COC(=O)Nc1sc(C(=O)N(C)C)c(C)c1C(=O)OC,.,1.4,-7.4,24.0*,2.8,0.4
